High-throughput results: PubChem BioAssay, National Center for Advancing Translational Sciences (NCATS)
Rows were chosen to be rich in hits. Some 9.4% of all compounds tested hit in one or more screens of this group.
IMPase Li cell – membrane-permeable IMPase blocker, potentiated with lithium. Potency, µM (doses to about 59.4 µM), without a hit: top-dose activity, negative = IMPase inhibition, usual class: inhibitors. AID 1457. 0.35% of 210,000 active. CHO-M1 cells, IP1 TR-FRET (IP-One), carbachol + lithium;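 note: IP1 builds up when IMPase is blocked and the TR-FRET signal falls; potency is the fitted concentration of half-maximal effect; plate controls were basal vehicle for no effect and high inhibitor control for full effect; nearly all actives have a fitted effect of over 50% in size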
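IP1 accumulation measured by competitive TR-FRET in lysed CHO-M1 cells after 30 min compound exposure at 37C, with a small lithium addition to potentiate weak responses. Hill-equation AC50 from ratio and donor-channel data.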
IMPase cell inh – IMPase inhibition in cells; P97697; CHO-M1 cells, IP1 accumulation, HTRF TR-FRET ratio; inhibition (IP1 accumulation), % at 46.1 µM; 120,000 tested, under 10 active; AID 901; active = well fitted curve in the direction sought with a large enough effect in the signal ratio, not every such curve was filed as active; inconclusive = small, poorly fitted or top-dose-only effect, or a change in a side signal; inactive = no such curve, though single readings can be large or run the other way; the % refers to the signal ratio;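 note: cells stimulated with carbachol in lithium chloride buffer; plate controls were DMSO basal wells for no effect and reference inhibitor wells for full effect; higher means more IMPase inhibition seen as more IP1 and lower FRET ratio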
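Elevated IP1 in lysates lowers TR-FRET signal (665/620 ratio and 620 channel reported). Cells were CHO-M1, given carbachol (50 uM as added) plus 50mM LiCl, pH 7.4, 30 min, 37C; compounds titrated up to 46 uM; AC50 by Hill equation.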
HTT aggregate – reduces HttQ103-GFP aggregates in PC12 cells. Potency, µM (highest dose often 46.1 µM), for inactives: at the top dose activity change, negative = inhibition, hits mostly inhibitors. PC12 HttQ103-GFP aggregates, Acumen cytometry, 40 h. 1.1% of 220,000 active; note: potency is the fitted concentration of half-maximal effect; % is set by controls: 0 for no effect and ±100 for the full control effect; nearly all actives have a fitted effect of over 60% in size
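PC12 cells stably carrying ecdysone-inducible HTT exon 1 Q103–GFP were induced with tebufenozide (100 nM final) and treated with library compounds in titration. GFP aggregates in lysates were counted by laser scanning cytometry.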
ALDH1A1 block – ALDH1A1 (human) enzyme inhibition | P00352 | Purified ALDH1A1, NADH fluorescence, propionaldehyde substrate | Potency, µM (series often up to 75.3 µM), for inactives: top-dose activity, negative = inhibition, actives largely listed as inhibitors | 7.3% of 220,000 active; active = well fitted inhibition curve with a large enough effect, not every such curve was filed as active; inconclusive = small, poorly fitted or top-dose-only effect, or another doubt; inactive = no such curve, though single readings can be large or run the other way;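 note: potency is the fitted concentration of half-maximal effect; plate controls were no enzyme wells and a reference inhibitor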
Target sequence (P00352 whole entry, looked up): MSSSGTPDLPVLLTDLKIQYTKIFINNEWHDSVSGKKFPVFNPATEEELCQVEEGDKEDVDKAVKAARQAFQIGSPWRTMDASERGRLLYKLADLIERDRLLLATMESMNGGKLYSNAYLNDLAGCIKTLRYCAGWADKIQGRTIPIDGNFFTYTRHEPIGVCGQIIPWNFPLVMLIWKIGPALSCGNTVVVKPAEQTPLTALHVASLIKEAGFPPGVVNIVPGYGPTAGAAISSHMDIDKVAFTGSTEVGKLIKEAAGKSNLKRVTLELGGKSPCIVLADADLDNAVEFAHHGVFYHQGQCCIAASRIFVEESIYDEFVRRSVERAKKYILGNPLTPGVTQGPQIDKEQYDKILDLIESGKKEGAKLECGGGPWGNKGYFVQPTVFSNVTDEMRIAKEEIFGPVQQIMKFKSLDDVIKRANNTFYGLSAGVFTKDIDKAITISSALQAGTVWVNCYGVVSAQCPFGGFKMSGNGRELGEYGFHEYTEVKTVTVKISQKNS
HTT ATP protect – cytoprotection in Huntington HTT-Q103 PC12 cell model; Potency, µM (series often up to 56.4 µM), for inactives: cytoprotection (ATP increase), hits mostly activators; AID 1471; PC12 HTT-Q103 induced, cytoprotection, ATP luminescence, 40 h; 0.14% of 230,000 active; note: potency is the fitted concentration of half-maximal effect; % of control where 0% means no effect; nearly all actives have a fitted effect of over 45% in size
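Quantitative HTS on tebufenozide-induced (100 nM) PC12 cells expressing HTTQ103 exon 1–GFP; compounds tested as a concentration series; survival measured via cellular ATP.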
HPGD inh – inhibitors of human 15-hydroxyprostaglandin dehydrogenase (HPGD) | P15428 | 4.3% of 150,000 active | AID 894 | Potency, µM, for inactives: at the highest dose activity change, negative = inhibition, usual class: inhibitors | purified HPGD, NADH fluorescence kinetic, PGE2 substrate; active = well fitted inhibition curve with a large enough effect, not every such curve was filed as active; inconclusive = small, poorly fitted or top-dose-only effect, or another doubt; inactive = no such curve, though single readings can be large or run the other way; note: potency is the fitted concentration of half-maximal effect; % is set by controls: 0 for no effect and ±100 for the full control effect
Target sequence (P15428 whole entry, looked up): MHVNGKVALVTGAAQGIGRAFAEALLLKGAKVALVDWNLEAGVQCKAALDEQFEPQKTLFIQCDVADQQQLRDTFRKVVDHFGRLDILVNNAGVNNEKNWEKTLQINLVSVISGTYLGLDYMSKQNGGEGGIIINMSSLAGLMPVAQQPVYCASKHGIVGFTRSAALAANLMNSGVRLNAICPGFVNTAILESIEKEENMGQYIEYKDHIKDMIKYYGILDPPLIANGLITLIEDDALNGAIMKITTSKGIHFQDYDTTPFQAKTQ
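20 nM HPGD preincubated 15 min at room temperature with compound in 50 mM Tris-HCl pH 8, 0.01% Tween 20. Started with 1 mM NAD+ and 30 uM prostaglandin E2; NADH fluorescence (360/450 nm) read 5 times over 30-s intervals, last minus first.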
An asterisk follows results filed as active; ? = inconclusive; · = not tested or not shown; [ ] = remark or other dose. Unless noted, calls come from the whole dose curve; as a rule, active = well fitted curve in the direction sought with a large enough effect; inconclusive = small, poorly fitted or top-dose-only effect, or another doubt; inactive = no such curve, though single readings can be large; an effect the other way counts as inactive or inconclusive.

SMILES	IMPase Li cell	IMPase cell inh	HTT aggregate	ALDH1A1 block	HTT ATP protect	HPGD inh
CC12C=C(/C=C/c3ccc(Br)cc3)C(C)(C1)C(c1ccc(Br)cc1)CC2=O (centres undefined)	·	·	·	3%[13.5 µM]	-1%[10 µM]	·
CC1CCc2c(sc3ncnc(NCCN4CCOCC4)c23)C1 (centres undefined)	·	·	-3%[9.22 µM]	·	-15%[10 µM]	·
Clc1ccc2c(c1)N(CCCN1CCCC13CCCCC3)c1ccccc1S2	8%	·	·	5%[13.5 µM]	-22%[10 µM]	-7%
O=C(NCc1ccco1)c1sc2ccccc2c1Cl	0%	-6	-7%	?	11%[10 µM]	16µM*
Cc1ccc2cc(CCNC(=O)c3ccc(Br)o3)c(=O)[nH]c2c1	-5%[38.3 µM]	7	10%	?	-19%	28µM*
CCN(CC)c1ccc(C=Nc2ccc(C#N)cc2)c(O)c1	-21%[38.3 µM]	3	7%[9.22 µM]	35µM*	-8%	28µM*
Cc1nn(-c2ccccc2)c(N)c1Sc1ccc([N+](=O)[O-])cc1	24%	12	-4%	1.4µM*	33%[10 µM]	20µM*
COc1ccccc1OCc1ccc(C(=O)NN)cc1	29%[38.3 µM]	-2	-17%	14µM*	-17%	-1%
COc1cc(NC(=O)c2nc3nc(C)cc(C(F)F)n3n2)c(OC)cc1Cl	·	0	·	·	·	·
COC(=O)CCC(=O)OC1(C)C(=O)C=C2C=C(CCCNC(=O)OC(C)(C)C)OC=C2C1=O (centres undefined)	11%	·	·	-1%	15%	3%
O=C(c1ccc2c(c1)OCCCO2)c1cccs1	-7%[38.3 µM]	5	0%	-13%	-74%[10 µM]	14µM*
S=c1[nH]nc(Nc2cccc(Cl)c2)s1	6%	·	2%	2.5µM*	-23%	·
CCOc1ccccc1NC(=O)c1cn(C2CCCC2)c(=O)c2c1c1ccccc1n2C	·	-7	·	·	·	·
COc1ccc(CN(C)C(=O)COC(=O)c2ccc3c(c2)OCO3)cc1OC	10%[38.3 µM]	-9	12%	-11%	16%[10 µM]	-13%
O=[N+]([O-])c1ccc(N2N=C(c3ccco3)CC2c2ccccc2)cc1 (centres undefined)	21%[38.3 µM]	10	-6%	10µM*	-52%	-19%
CN(C)S(=O)(=O)c1cccc(NC(=S)Nc2ccc3cn[nH]c3c2)c1	6%	·	-5%	22µM*	-18%	·
COc1ccc(/C=C2/CCCC(C(=O)C(F)(F)F)=C2O)cc1OC	·	·	-15%[9.22 µM]	·	-24%[10 µM]	·
COc1ccc(C(=O)NCCC2=CCCCC2)cc1	2%	·	4%	-2%	-15%[10 µM]	-24%
CCOC(=O)C1CCCN(C2CC(=O)N(c3ccc(NC(C)=O)cc3)C2=O)C1 (centres undefined)	0%	·	17%	32µM*	-9%	·
c1ccc2cc(NCNc3ccc4ccccc4c3)ccc2c1	-3%	·	·	?	-13%[10 µM]	-16%
O=C(O)C1C2C=CC(C2)C1C(=O)Nc1ccc(C(=O)N2CCCCC2)c(Cl)c1 (centres undefined)	7%[38.3 µM]	-13	-17%	-6%	-8%[0.074 µM]	0.45µM*
CCN(Cc1ccccc1)c1ccc(/C=N/N2CCOCC2)cc1	13%	·	-8%	2.2µM*	-7%[10 µM]	-16%
Cc1ccc(CNC(=O)CSCc2ccccc2)cc1	-5%	·	7%[9.22 µM]	-7%	-9%[10 µM]	·
Clc1ccc2c(NC3CCC(N4CCCCC4)CC3)ccnc2c1 (centres undefined)	5%	·	·	-5%[13.5 µM]	-14%[10 µM]	-10%
O=C(NCC1CCCO1)C1CCN(S(=O)(=O)c2ccccc2)CC1 (centres undefined)	1%	·	-4%[9.22 µM]	2%	16%[10 µM]	·
SMILES	IMPase Li cell	IMPase cell inh	HTT aggregate	ALDH1A1 block	HTT ATP protect	HPGD inh
Cc1ccc(C(CC(=O)NCc2ccco2)c2ccccc2)c(O)c1 (centres undefined)	31%[38.3 µM]	2	5%	-8%	-9%	16µM*
Cn1cccc1CC(=O)N/N=C\c1cccs1	3%[38.3 µM]	7	15%	-9%	14%	?
CCN(CC)S(=O)(=O)c1ccc(Cl)nc1	-1%	·	-14%	-4%	-45%	·
CCN(CC)c1ccc(NC(=S)NC(=O)c2cccs2)cc1	14%	·	25%[9.22 µM]	8.9µM*	-2%[10 µM]	·
Cc1cccc(C)c1NC(=O)C1c2cccc[n+]2CC(=O)N1Cc1ccc2c(c1)OCO2 (centres undefined)	0%	·	-1%	?	-18%	·
CCOc1ccc(CCNC(=O)c2nnc(Cc3ccc(Cl)cc3Cl)o2)cc1OCC	·	6	·	·	·	·
Cc1ccc(C(C2=C(O)CC(C)(C)CC2=O)C2C(=O)CC(C)(C)CC2=O)o1 (centres undefined)	-2%[38.3 µM]	-6	-4%	14µM*	7%	3.5µM*
COC(=O)Cn1c(=NC(=O)CN2C(=O)CCC2=O)sc2cc(S(N)(=O)=O)ccc21	-5%	·	8%	-1%	9%[10 µM]	-14%
COc1cc(/C=C2/NC(=O)N(Cc3ccccc3F)C2=O)ccc1O	-5%	·	27%	6.3µM*	-48%	·
CCN(CC)S(=O)(=O)c1cccc(NC(=O)/C=C/c2ccc([N+](=O)[O-])cc2)c1	6%	-2	-3%	3%	-8%[10 µM]	-4%
O=C(/C=C/c1ccccc1Cl)NCCc1ccccc1	3%[38.3 µM]	?	10%	-7%	-25%	16µM*
CC(C)[C@H](O)CC[C@@H](C)C1CC[C@H]2C3CC=C4C[C@@H](O)CC[C@]4(C)C3CC[C@]12C (some centres undefined)	4%	·	·	3%	-40%	·
CCCc1nc(SCc2ccccc2Cl)n[nH]1	2%[38.3 µM]	-6	-23%	-4%	-7%[10 µM]	13µM*
COc1ccc(-c2onc3ccc(Cl)cc23)cc1	31%[38.3 µM]	0	-6%	20µM*	-23%	?
CCOc1cccc(/C=C2\NC(=S)N(c3ccccc3)C2=O)c1O	·	·	2%[9.22 µM]	20µM*	-6%[10 µM]	·
O=C(O)C(O)C(O)(Cc1ccc(O)cc1)C(=O)O (centres undefined)	25%	·	·	-2%	-28%	-5%
COc1ccc(/C=N/NC(=O)c2nn(-c3ccc(Cl)cc3)c(=O)c3c(N)scc23)cc1	27%[38.3 µM]	-3	8%	6.3µM*	-36%	11µM*
C[N+](C)(C)/N=C\c1ccc(O)c(O)c1	4%	·	·	7%[13.5 µM]	9%[10 µM]	-4%
Cc1c(-c2nc(N)nc(C3CC3)c2C)nc(N)nc1C1CC1	11%	·	·	-2%[13.5 µM]	6%[10 µM]	-5%
COc1cc(NCc2ccc3nc(N)nc(N)c3c2C)cc(OC)c1OC	13%	·	-5%	?	-67%	?
Cc1ccc(Cl)cc1NC(=S)N(Cc1cccnc1)Cc1ccccc1Cl	16%	·	4%	11µM*	-15%	·
CCOc1ccc(N2C(=O)CC(N3CCN(C(=O)c4ccco4)CC3)C2=O)cc1 (centres undefined)	-7%[38.3 µM]	-1	21%	8.9µM*	-19%	-3%
CC(NC(=O)CCl)c1ccc(Cl)c(Cl)c1 (centres undefined)	21%[38.3 µM]	0	22µM*	10µM*	-25%	1%
